In PubChem BioAssay (NCATS):
Inconclusive results are not listed. The source made the active and inactive calls. Unless noted, calls follow the shape of the dose curve; as a rule, active = well fitted curve in either direction with a large enough effect (not every such curve was filed as active); inconclusive = small, poorly fitted or top-dose-only effect, or another doubt; inactive = flat fitted curve, though single readings scatter.

Key:
[1] = biological target: Lysosomal acid glucosylceramidase (Homo sapiens) (UniProt P04062); experiment: Glucocerebrosidase-p2 (AID 348; in the data active = potency below about 10 µM; also: potency is read from the fitted curve at half-maximal effect); conditions: purified GBA, blue fluorogenic substrate, 40 min
Sequence of Lysosomal acid glucosylceramidase (Homo sapiens) (P04062 whole entry, looked up): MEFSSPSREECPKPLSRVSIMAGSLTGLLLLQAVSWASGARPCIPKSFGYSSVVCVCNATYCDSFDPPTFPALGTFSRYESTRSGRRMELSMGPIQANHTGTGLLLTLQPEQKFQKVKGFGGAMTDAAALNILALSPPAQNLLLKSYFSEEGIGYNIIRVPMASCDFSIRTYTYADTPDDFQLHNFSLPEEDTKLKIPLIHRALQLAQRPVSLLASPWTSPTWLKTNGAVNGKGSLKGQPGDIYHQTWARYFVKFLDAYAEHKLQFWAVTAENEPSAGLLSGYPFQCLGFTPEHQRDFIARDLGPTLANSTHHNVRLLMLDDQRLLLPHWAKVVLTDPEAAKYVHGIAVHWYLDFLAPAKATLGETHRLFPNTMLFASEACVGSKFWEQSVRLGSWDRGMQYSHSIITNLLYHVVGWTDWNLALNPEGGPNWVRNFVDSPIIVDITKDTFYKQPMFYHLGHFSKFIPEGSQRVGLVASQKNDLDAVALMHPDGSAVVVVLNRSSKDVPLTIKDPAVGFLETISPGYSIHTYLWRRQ
How it was run: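 Compounds titrated from 0.6 nM upwards against 0.2 nM enzyme in pH 5.9 citric acid/KH2PO4, taurocholate, tween-20; blue fluorogenic substrate 80 uM, 40 min room temperature, stopped and read Ex 365/Em 440 for AC50.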

[2] = AP1 Signaling Pathway (AID 357); conditions: ME-180 AP-1-bla reporter, EGF-induced, beta-lactamase ratio, 5 h; at 7.69 µM (top of the series) unless noted; also: % is scaled to controls: 0 for no effect and ±100 for the full control effect
How it was run: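 Modulation of EGF-driven AP-1 transcription was assessed with a beta-lactamase reporter in ME-180 cells. Compound and EC50 EGF were co-incubated 5 hours at 37 °C before 2.5-hour CCF4 loading at room temperature and dual-emission reading.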

[3] = biological target: Cytochrome P450 1A2 (Homo sapiens) (UniProt P05177); experiment: p450-cyp1a2 (AID 410; calls by dose curve; also: potency is read from the fitted curve at half-maximal effect;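 as to activity change, negative = inhibition: -100% = full effect of reference inhibitor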); conditions: recombinant CYP1A2, luciferin-ME demethylation, luminescence; series mostly up to 57 µM
Sequence of Cytochrome P450 1A2 (Homo sapiens) (P05177 whole entry, looked up): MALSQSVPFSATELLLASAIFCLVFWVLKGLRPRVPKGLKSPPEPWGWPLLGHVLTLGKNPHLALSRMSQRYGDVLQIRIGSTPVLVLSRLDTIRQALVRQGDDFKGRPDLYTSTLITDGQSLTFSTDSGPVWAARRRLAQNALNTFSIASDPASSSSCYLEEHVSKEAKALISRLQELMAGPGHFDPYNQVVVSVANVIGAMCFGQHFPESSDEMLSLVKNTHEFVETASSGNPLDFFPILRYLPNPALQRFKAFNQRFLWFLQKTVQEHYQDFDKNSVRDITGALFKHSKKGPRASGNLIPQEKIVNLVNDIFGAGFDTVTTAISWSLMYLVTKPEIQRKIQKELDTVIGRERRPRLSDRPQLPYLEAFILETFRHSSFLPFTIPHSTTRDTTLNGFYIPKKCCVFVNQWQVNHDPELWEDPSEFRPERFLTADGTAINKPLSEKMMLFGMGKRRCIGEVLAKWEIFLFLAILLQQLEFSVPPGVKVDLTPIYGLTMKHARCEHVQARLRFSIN
How it was run: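 Luminescent readout of luciferin formed from Luciferin-ME by human CYP1A2; data normalized against complete inhibition by 57 uM furafylline. Enzyme 20nM, substrate 100uM at Km, 100mM KPO4 buffer, 60 min reaction at room temperature.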

[4] = Stat Signaling Pathway (AID 446); conditions: ME-180 SIE beta-lactamase reporter, IL-6 stimulated, 5 h; at 7.69 µM (top of the series) unless noted;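 also: ME-180 cervical cancer cells given 40 pM IL-6 alongside compound; SIE-controlled beta-lactamase reporter measured as 460/530 nm FRET emission ratio; % is scaled to controls: 0 for no effect and ±100 for the full control effect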
How it was run: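 Screening format detects activators and inhibitors alike: ME-180 SIE-bla cells stimulated at 40 pM IL-6 for 5 hrs with compound, then dual-emission beta-lactamase read at 405 nm excitation.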

[5] = biological target: Glucocorticoid receptor (Homo sapiens) (UniProt P04150); experiment: GR-EFC Redistribution (AID 451; calls by dose curve; also: potency is read from the fitted curve at half-maximal effect); conditions: CHO-K1 GR-EFC translocation, beta-gal luminescence, 2 h
Sequence of Glucocorticoid receptor (Homo sapiens) (P04150 whole entry, looked up, the tested form may be a part): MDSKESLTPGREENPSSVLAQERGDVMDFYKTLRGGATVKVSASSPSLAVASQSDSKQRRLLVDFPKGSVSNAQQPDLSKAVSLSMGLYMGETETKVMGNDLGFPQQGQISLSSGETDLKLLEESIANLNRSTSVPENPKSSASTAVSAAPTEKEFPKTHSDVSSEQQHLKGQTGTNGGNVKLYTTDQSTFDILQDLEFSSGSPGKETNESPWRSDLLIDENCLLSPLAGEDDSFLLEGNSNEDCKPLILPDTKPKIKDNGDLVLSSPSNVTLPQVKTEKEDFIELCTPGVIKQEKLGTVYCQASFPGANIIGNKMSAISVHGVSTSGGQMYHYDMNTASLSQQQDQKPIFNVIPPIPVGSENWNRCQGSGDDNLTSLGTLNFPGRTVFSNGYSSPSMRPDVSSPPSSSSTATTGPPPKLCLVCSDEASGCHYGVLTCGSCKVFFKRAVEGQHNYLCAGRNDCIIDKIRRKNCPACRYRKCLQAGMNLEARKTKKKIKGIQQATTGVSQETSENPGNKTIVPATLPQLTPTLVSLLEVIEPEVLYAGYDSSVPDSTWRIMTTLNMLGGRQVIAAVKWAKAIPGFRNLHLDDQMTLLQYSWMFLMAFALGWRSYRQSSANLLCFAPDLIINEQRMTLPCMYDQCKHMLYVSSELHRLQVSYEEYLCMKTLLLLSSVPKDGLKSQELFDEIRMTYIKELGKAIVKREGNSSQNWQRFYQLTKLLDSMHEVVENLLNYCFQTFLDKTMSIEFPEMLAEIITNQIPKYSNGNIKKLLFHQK
How it was run: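 CHO-K1 cells stably expressing nuclear-localized β-gal enzyme acceptor and GR fused C-terminally to the enzyme donor fragment; ligand-driven nuclear translocation restores β-gal by complementation. Compounds titrated up to 46 uM final, 2 h at 37 °C; luminescence read.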

[6] = biological target: Mitogen-activated protein kinase 10 (Mus musculus) (UniProt Q61831); experiment: JNK3 AlphaScreen Assay (AID 530); conditions: JNK3 lysate, c-Jun phosphorylation; series mostly up to 57.1 µM;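 also: kinase came from lysate of stimulated human HepG2 cells; signal reports phosphorylation of biotinylated GST-cJun 1-79 at Ser73 with 10 µM ATP; % is scaled to controls: 0 for no effect and ±100 for the full control effect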
How it was run: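 Inhibitors reduce antibody binding to phosphorylated biotin-cJun, lowering AlphaScreen luminescence. Lysates from HepG2 cells pre-activated by IL-1beta plus TNF-alpha supplied JNK3; compounds were titrated.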

[7] = biological target: 3',5'-cyclic-AMP phosphodiesterase 4B (Homo sapiens) (UniProt Q07343); experiment: qHTS Assay for Inhibitors of PDE-IV (AID 607; active = well fitted activation curve with a large enough effect in the main read-out, with a control signal flat, not every such curve was filed as active; also: % of control where 0% means no effect); conditions: HEK293 ACTOne CNG channel cells, membrane potential fluorescence; series mostly up to 22.9 µM
Sequence of 3',5'-cyclic-AMP phosphodiesterase 4B (Homo sapiens) (Q07343 whole entry, looked up): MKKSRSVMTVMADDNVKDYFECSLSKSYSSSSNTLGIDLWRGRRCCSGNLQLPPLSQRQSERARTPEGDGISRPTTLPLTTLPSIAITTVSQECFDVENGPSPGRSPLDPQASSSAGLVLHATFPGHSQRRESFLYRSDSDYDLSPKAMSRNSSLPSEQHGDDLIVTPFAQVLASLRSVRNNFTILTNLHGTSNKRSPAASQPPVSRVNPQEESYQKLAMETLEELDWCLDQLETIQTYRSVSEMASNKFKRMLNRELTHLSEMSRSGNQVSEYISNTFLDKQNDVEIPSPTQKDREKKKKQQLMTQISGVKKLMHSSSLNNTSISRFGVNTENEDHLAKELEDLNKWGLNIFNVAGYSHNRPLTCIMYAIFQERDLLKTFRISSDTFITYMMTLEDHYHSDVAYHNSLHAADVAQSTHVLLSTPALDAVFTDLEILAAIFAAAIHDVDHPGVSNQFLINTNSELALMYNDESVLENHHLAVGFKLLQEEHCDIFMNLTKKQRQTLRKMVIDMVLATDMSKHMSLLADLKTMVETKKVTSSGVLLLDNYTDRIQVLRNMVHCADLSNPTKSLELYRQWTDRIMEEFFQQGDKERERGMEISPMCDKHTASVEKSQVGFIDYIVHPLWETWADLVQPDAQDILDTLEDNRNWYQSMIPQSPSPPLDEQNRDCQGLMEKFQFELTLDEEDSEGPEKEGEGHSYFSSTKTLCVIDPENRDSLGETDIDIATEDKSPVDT
How it was run: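 The readout is membrane depolarisation from a cAMP-sensing CNG channel, detected with a potential dye at ex 535/em 590. Cells were HEK293-derived (endogenous PDE-IV) at 1000 cells/well, titrated up to 22.9 uM final.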

[8] = biological target: Cytochrome P450 3A4 (Homo sapiens) (UniProt P08684); experiment: qHTS Assay for Activators of Cytochrome P450 3A4 (AID 885; active = well fitted curve in the direction sought with a large enough effect; an effect the other way counts as inactive or inconclusive; also: nearly all actives have a fitted effect of over 65% in size; also: potency is read from the fitted curve at half-maximal effect); conditions: recombinant CYP3A4, Luciferin-PPXE luminescence, 60 min; series mostly up to 57.1 µM
Sequence of Cytochrome P450 3A4 (Homo sapiens) (P08684 whole entry, looked up): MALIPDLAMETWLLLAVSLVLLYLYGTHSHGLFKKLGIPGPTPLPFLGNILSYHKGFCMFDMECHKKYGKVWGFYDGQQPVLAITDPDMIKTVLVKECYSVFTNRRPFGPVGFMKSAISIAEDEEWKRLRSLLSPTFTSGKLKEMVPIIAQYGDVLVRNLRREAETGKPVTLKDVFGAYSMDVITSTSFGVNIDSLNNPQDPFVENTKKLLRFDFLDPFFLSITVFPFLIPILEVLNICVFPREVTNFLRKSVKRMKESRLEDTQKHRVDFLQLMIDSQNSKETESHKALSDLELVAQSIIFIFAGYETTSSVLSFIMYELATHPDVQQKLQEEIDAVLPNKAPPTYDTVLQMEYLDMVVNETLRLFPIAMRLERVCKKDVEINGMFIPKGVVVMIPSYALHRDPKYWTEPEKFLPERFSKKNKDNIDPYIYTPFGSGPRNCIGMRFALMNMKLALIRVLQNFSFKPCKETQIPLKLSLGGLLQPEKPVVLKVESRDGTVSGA
How it was run: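 Steps: enzyme/substrate mix dispensed; compound added, 10 min RT; NADPH regeneration solution added, 60 min RT; luciferin detection buffer stops reaction; 20 min later luminescence measured.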

[9] = qHTS Assay for Lipid Storage Modulators (AID 1519; calls by dose curve; also: potency is read from the fitted curve at half-maximal effect); conditions: Drosophila S3 cells, BODIPY lipid droplet/cell ratio, laser cytometry, cells loaded with oleic acid; for activity change, negative = inhibition: at 57.5 µM (top of the series)
How it was run: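 Cells seeded at 5,000 per well were treated with compounds over a concentration series and loaded with oleic acid (400 uM, as added). Lipid droplet fluorescence (488 nm excitation, 500-530 nm channel) was read by laser-scanning cytometry and normalized to 20 uM Triacsin C.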

[10] = NFAT Signaling Pathway (AID 444); conditions: Jurkat NFAT-bla M1, carbachol, beta-lactamase ratio, 5 h; at 7.69 µM (top of the series) unless noted;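 also: carbachol stimulus at about its EC50 of 1 µM final; % is scaled to controls: 0 for no effect and ±100 for the full control effect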
How it was run: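 Jurkat cells carrying an NFAT-driven β-lactamase reporter and co-transfected muscarinic M1 receptor were treated with compound plus carbachol (1 uM final, an EC50 level) for 5 h at 37 °C. CCF4 loading followed for 1 h at RT; 460/530 nm ratio gave %activity.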

[11] = biological target: Cytochrome P450 3A4 (Homo sapiens) (UniProt P08684); experiment: qHTS Assay for Inhibitors and Substrates of Cytochrome P450 3A4 (AID 884; active = well fitted curve in the direction sought with a large enough effect; an effect the other way counts as inactive or inconclusive; also: nearly all actives have a fitted effect of over 50% in size; also: potency is read from the fitted curve at half-maximal effect); conditions: recombinant CYP3A4, Luciferin-PPXE luminescence; series mostly up to 57.1 µM
How it was run: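 20 nM human CYP3A4 with 25 uM Luciferin-PPXE (at KM) in 200 mM KPO4, preincubated 10 min with compound; NADPH regeneration started a 60 min RT reaction. Luciferin detected by luminescence, normalized to 57 uM ketoconazole as full inhibition.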

[12] = biological target: Glucocorticoid receptor (Homo sapiens) (UniProt P04150); experiment: GR-GFP Redistribution (AID 450;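 active = compounds whose dose series gives a full or clear partial fitted curve of increased nuclear translocation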; also: potency is read from the fitted curve at half-maximal effect); conditions: U2OS GR-GFP nuclear translocation, laser cytometry, 2 h
[13] = Confirmation and Secondary Assay for Modulators of Hemoglobin Beta Chain Splicing at IVS2 654 locus (AID 910; active = well fitted curve in the direction sought with a large enough effect; an effect the other way counts as inactive or inconclusive;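 also: per-well total GFP intensity by laser scanning cytometry after 2-day treatment; % of control where 0% means no effect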); conditions: HeLa EGFP-654 splicing reporter, GFP fluorescence, 48 h; series mostly up to 38.3 µM
How it was run: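 HeLa cells stably carrying EGFP interrupted by mutant beta-globin IVS2-654 intron (CMV-driven) were treated with compound for 2 days at 37C; corrected splicing was scored as total peak GFP intensity per well (488 nm excitation, 500-520 nm emission).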

[14] = Confirmation and Secondary Assay for Modulators of Hemoglobin Beta Chain Splicing at IVS2 705 locus (AID 930; active = well fitted curve in the direction sought with a large enough effect; an effect the other way counts as inactive or inconclusive;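 also: HeLa cells stably expressing the EGFP-705 splicing reporter; GFP fluorescence per well restored by corrected splicing of the IVS2-705 intron in EGFP; % of control where 0% means no effect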); conditions: HeLa EGFP-705 splicing reporter, GFP fluorescence, 48 h; series mostly up to 38.3 µM
How it was run: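 Fluorescence gain (488 nm laser, 500-520 nm PMT) reflects restored correct splicing of a mutant IVS2-705 intron inside EGFP in stably transfected HeLa cells after 2-day compound treatment.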

[15] = biological target: Ubiquitin carboxyl-terminal hydrolase 1 (Homo sapiens) (UniProt O94782); experiment: Inhibitors of USP1/UAF1: Pilot qHTS (AID 504865; active = well fitted curve in the direction sought with a large enough effect; an effect the other way counts as inactive or inconclusive; also: potency is read from the fitted curve at half-maximal effect; nearly all actives have a fitted effect of over 35% in size); conditions: purified USP1/UAF1, Ub-rhodamine cleavage fluorescence; series mostly up to 54.9 µM
Sequence of Ubiquitin carboxyl-terminal hydrolase 1 (Homo sapiens) (O94782 whole entry, looked up): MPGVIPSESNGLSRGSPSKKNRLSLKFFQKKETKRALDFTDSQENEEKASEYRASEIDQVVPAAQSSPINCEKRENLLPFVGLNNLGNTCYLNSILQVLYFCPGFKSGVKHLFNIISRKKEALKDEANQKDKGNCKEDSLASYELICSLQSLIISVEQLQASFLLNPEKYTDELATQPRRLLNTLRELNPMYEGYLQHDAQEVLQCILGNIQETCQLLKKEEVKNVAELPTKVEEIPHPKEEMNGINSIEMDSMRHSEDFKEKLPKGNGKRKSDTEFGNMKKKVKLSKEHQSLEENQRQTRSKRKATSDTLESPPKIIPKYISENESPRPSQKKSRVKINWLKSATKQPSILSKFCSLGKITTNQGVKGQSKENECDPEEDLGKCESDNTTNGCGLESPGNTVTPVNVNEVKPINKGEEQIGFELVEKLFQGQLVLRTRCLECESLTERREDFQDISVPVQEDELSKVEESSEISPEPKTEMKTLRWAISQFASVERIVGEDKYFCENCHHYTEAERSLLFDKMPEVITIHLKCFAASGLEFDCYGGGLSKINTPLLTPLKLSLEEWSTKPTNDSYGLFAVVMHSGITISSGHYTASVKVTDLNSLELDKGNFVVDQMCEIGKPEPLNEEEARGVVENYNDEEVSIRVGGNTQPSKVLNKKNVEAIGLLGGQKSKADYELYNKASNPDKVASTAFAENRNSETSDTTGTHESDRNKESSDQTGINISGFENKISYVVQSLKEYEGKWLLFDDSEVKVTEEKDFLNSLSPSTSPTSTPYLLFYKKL
How it was run: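 USP1/UAF1 complex (1nM) preincubated with compound 15 min at room temperature, then Ub-Rho substrate (150nM final) added. Fluorescence read kinetically at 480/540 nm, 6 reads every 60 seconds. Buffer: 50mM HEPES pH 7.8, 0.5mM EDTA, 0.1 mg/ml BSA, 1mM TCEP, 0.01% Tween-20.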

[16] = measured here: cell count channel max response
[17] = measured here: lipid channel max response

Structure (SMILES)	Potency [1]	activity change, negative = inhibition [2]	Potency [3]	activity, negative = inhibition [4]	Potency [5]	Potency [6]	Potency [7]	Potency [8]	activity change, negative = inhibition [9]	max response [9, 16] [%]	max response [9, 17] [%]	activity change, negative = inhibition [10]	Potency [9]	Potency [11]	Potency [12]	Potency [13]	outcome [14]	Potency [15]
COc1ccccc1CN1CC[C@@]2(CCCN(S(=O)(=O)c3ccccc3)C2)C1	> 11.4 µM (inactive)	7.37% (inactive)	25.1 µM (active)	8.35% (inactive)	> 46 µM (inactive)	inactive	inactive	inactive	6.22% (inactive)	0.611	10.2							
CS(=O)(=O)N1CCC[C@@]2(CCN(C(c3ccccc3)c3ccccc3)C2)C1	> 11.4 µM (inactive)	5.41% (inactive)	25.1 µM (active)	1.66% (inactive)	> 46 µM (inactive)	inactive	inactive	inactive		-26.7	-82.6	-7.94% (inactive)	7.94 µM (active)					
COC(=O)N1CCC2(CC1)CN(c1ccncc1)C2	> 11.4 µM (inactive)	1.61% (inactive)	inactive	-7.68% (inactive)	> 46 µM (inactive)	inactive	inactive		3.84% (inactive)	7.79	12.9							
O=C(c1cccc(F)c1)N1CCC2(CC1)CCN(C(c1ccccc1)c1ccccc1)CC2	> 11.4 µM (inactive)	2.86% (inactive)	10 µM (active)	-6.67% (inactive)	> 46 µM (inactive)	inactive	inactive	5.01 µM (active)	4.65% (inactive)	12.8	19.8			inactive				
O=C(c1cc(C(F)(F)F)cc(C(F)(F)F)c1)N1CCC2(CC1)CN(Cc1ccccc1)C2	> 11.4 µM (inactive)	-4.34% (inactive)	inactive	9.42% (inactive)	> 46 µM (inactive)	inactive	inactive		1.87% (inactive)	22.2	24.8							
Cn1cccc1C(=O)N1CCC2(CC1)CN(c1ccccn1)C2	> 11.4 µM (inactive)	2.02% (inactive)	inactive	-6.36% (inactive)	> 46 µM (inactive)	inactive	inactive	12.6 µM (active)	5.7% (inactive)	7.05	13.8			inactive				
c1ccc2c(Nc3ccncc3)nc(-c3ccc4c(c3)OCO4)nc2c1	2.47 µM (active)	4.72% (inactive)	1.26 µM (active)	-10.5% (inactive)	> 46 µM (inactive)	inactive		inactive	-19.5% (inactive)	5.68	-11.9			0.501 µM (active)	> 46 µM (inactive)	inactive	inactive	39.8 µM (active)
Cn1cccc1C(=O)N1CCC2(CC1)CN(Cc1ccc(C#N)cc1)C2	> 11.4 µM (inactive)	6.46% (inactive)	inactive	-7.55% (inactive)	> 46 µM (inactive)	inactive	inactive		4.17% (inactive)	20.5	25.8							
N#Cc1ccc(CN2CC[C@@]3(CCCN(S(=O)(=O)c4ccccc4)C3)C2)cc1	> 11.4 µM (inactive)	0.616% (inactive)	15.8 µM (active)	-5.91% (inactive)	> 46 µM (inactive)	inactive	inactive		-4.95% (inactive)	13.6	7.48							
CC(C)CN1CC[C@@]2(CCCN(C(=O)c3cc(C(F)(F)F)cc(C(F)(F)F)c3)C2)C1	> 11.4 µM (inactive)	-5.91% (inactive)	25.1 µM (active)	11.2% (inactive)	> 46 µM (inactive)	inactive	inactive	inactive	1.55% (inactive)	13.4	17.5							
O=C(c1cnccn1)N1CCC2(CCCN(c3cccc(-c4ccccc4)c3)C2)CC1	> 11.4 µM (inactive)	-16.1% (inactive)	20 µM (active)	-8.34% (inactive)	> 46 µM (inactive)	inactive		inactive	-1.76% (inactive)	20.5	18.4	5.03% (inactive)		2 µM (active)				
CN1CC[C@@]2(CCCN(C(=O)c3cccn3C)C2)C1	> 11.4 µM (inactive)	0.737% (inactive)	inactive	-1.28% (inactive)	> 46 µM (inactive)	inactive	inactive	inactive	2.7% (inactive)	-0.284	4.15	9.28% (inactive)						
FC(F)(F)c1cc(CN2CC[C@@]3(CCCNC3)C2)cc(C(F)(F)F)c1	> 11.4 µM (inactive)	7.88% (inactive)	inactive	4.03% (inactive)	> 46 µM (inactive)	inactive	inactive	inactive	1.16% (inactive)	8.55	10.6							
CN1CCCC2(CCN(S(=O)(=O)c3ccccc3)CC2)C1	> 11.4 µM (inactive)	17.6% (inactive)	20 µM (active)	-3% (inactive)	> 46 µM (inactive)	inactive	inactive		2.33% (inactive)	19.8	25							
COc1ccc(NC(=O)N2CCCC3(CCN(C(=O)c4cc(C(F)(F)F)cc(C(F)(F)F)c4)CC3)C2)cc1	> 11.4 µM (inactive)	-9.5% (inactive)	inactive	-15.1% (inactive)	> 46 µM (inactive)	inactive	inactive	inactive	6.29% (inactive)	9.63	18.5	12.1% (inactive)						
